The record followed here is PubChem BioAssay (NCATS).

Activity calls are given as the source filed them. Calls come from the whole dose curve.

This test in a line: qHTS drug screen for cell cycle checkpoint inhibitors in PARPi-resistant BRCA-mutant ovarian cancer cell lines. (AID 1963452). Particulars: PEO1/OlaR viability, CellTiter-Glo luminescence, 96 h, stronger effect = lower value. The source says: Women's Malignancies Branch, Center for Cancer Research (CCR),
National Cancer Institute (NCI), National Institutes of Health (NIH), Bethesda, MD
Poly (ADP-ribose) polymerase inhibitors (PARPis) have changed the treatment paradigm in breast cancer gene (BRCA) - mutant high-grade serous ovarian carcinoma (HGSC). However, most patients eventually develop resistance to PARPis, highlighting an unmet need for improved therapeutic strategies. Using high-throughput drug screens, we identified ataxia telangiectasia and rad3-related protein/checkpoint kinase 1 (CHK1) pathway inhibitors as cytotoxic and further validated the activity of the CHK1 inhibitor (CHK1i) prexasertib in PARPi-sensitive and -resistant BRCA-mutant HGSC cells and xenograft mouse models. CHK1i monotherapy induced DNA damage, apoptosis, and tumor size reduction. We then conducted a phase 2 study (NCT02203513) of prexasertib in patients with BRCA-mutant HGSC. The treatment was well tolerated but yielded an objective response rate of 6% (1 of 17; one partial response) in patients with previous PARPi treatment. […] BRCA reversion mutation in previously PARPi-treated BRCA-mutant patients was not associated with resistance to CHK1i.
Among others, 1082 oncology drugs, both approved and investigational, were prioritized based on their status in clinical trial development. […] Drugs with average Z-AUC values less than -1.0 in all three cell lines were classified as "hits" resulting in 151 oncology drug hits. The screen also confirmed cross-resistance between olaparib and other PARPis (rucaparib, niraparib, and talazoparib) in PARPi-resistant PEO1/OlaR and PEO4.
[1] G. L. Lin, K. M. Wilson, M. Ceribelli, B. Z. Stanton, P. J. Woo, S. Kreimer, E. Y. Qin, X. Zhang, J. Lennon, S. Nagaraja, P. J. Morris, M. Quezada, S. M. Gillespie, D. Y. Duveau, A. M. Michalowski, P. Shinn, R. Guha, M. Ferrer, C. Klumpp-Thomas, S. Michael, C. McKnight, P. Minhas, Z. Itkin, E. H. Raabe, L. Chen, R. Ghanem, A. C. Geraghty, L. Ni, K. I. Andreasson, N. A. Vitanza, K. E.Warren, C. J. Thomas, M. Monje, Therapeutic strategies for diffuse midline glioma from high-throughput combination drug screening. Sci. Transl. Med. 11, (2019).
[2] T. M. Yamamoto, A. McMellen, Z. L. Watson, J. Aguilera, R. Ferguson, E. Nurmemmedov, T. Thakar, G. L. Moldovan, H. Kim, D. M. Cittelly, A. M. Joglar, E. P. Brennecke, H. Wilson, K. Behbakht, M. J. Sikora, B. G. Bitler, Activation of Wnt signaling promotes olaparib resistant ovarian cancer. Mol. Carcinog. 58, 1770 - 1782 (2019).
PROTOCOL TABLE (as described by Inglese J, Shamu CE and Guy RK. 2007)
SEQUENCE No. (e.g., 1, 2, 3, etc.); […] (e.g., Cells, Incubation, Reagent, etc.); VALUE; DESCRIPTION.
1; Compounds; 20nL; 1536-well white tissue culture-treated plates.
2; Cells; 5 uL; PEO1, PEO4, and PEO1/OlaR cells at 600 cells per well.
3; Incubation; 96 hr; 37C, 95% humidity, 5% CO2.
4; Reagent; 3 uL; CellTiter-Glo (Promega).
5; Incubation; 15 min; room temperature.
6; Detection; Luminescence, PHERAstar (BMG Labtech) plate reader.
NOTES (numbers refer to Sequence numbers above)
1. MIPE 5.0 compounds were acoustically dispensed by Echo Acoustic Liquid Handler (Beckman Coulter Life Sciences). Each compound was plated at an 11-point concentration range with 1:3 dilution. Bortezomib, a proteasome inhibitor (final concentration, 20 uM), was used as a positive.
2. PEO1, PEO4, and PEO1/OlaR were trypsinized and dispensed in 5 uLof growth medium using a Multidrop Combi dispenser at a density of 600 cells per well to allow compounds to be present during the exponential growth phase.
3. Plates were incubated for 96 hours at standard incubator conditions and covered by a stainless steel gasketed lid to prevent evaporation.
4. Three microliters of CellTiter-Glo (Promega) were added to each well.
5. Plates were incubated at room temperature for 15 min with a stainless-steel lid in place.
6. Luminescence readings were taken using PHERAstar (BMG Labtech). […]
(qHTS replaces the single test concentration by a dilution series.)

[1] abbreviates: measured here: PEO1 parental Z-AUC.

Turning to `CCN(CC)CCOc1ccc(/C(=C(\Cl)c2ccccc2)c2ccccc2)cc1`, the Z-AUC is -0.751 (inactive). Besides, under setting [1], the Z-AUC is -0.39. The Z-AUC (measured here: PEO4 Z-AUC) was -0.613.
For the compound `O=C(Nc1ccc(S(=O)(=O)N2CCOCC2)cc1)c1cc(Cl)ccc1NS(=O)(=O)c1ccc(Cl)s1`, the Z-AUC is 1.19 (inactive). For the same compound, the Z-AUC under setting [1] was 0.998. Where the note is “measured here: PEO4 Z-AUC”, the Z-AUC was found to be 1.36.
Regarding `O=C1NC(=O)/C(=C/c2ccc3c(c2)OC(F)(F)O3)S1`, the Z-AUC is -0.958 (inactive). In addition, the Z-AUC under setting [1] was -0.173. Also, where the note is “measured here: PEO4 Z-AUC”, the Z-AUC was -0.926.
Take `CNC[C@H](O)[C@@H](O)[C@H](O)[C@H](O)CO`: the Z-AUC was -0.453 (inactive). In addition, the Z-AUC under setting [1] was -0.0353. Further, the Z-AUC (measured here: PEO4 Z-AUC) stood at 0.238.
On to `C[C@H]1C[C@H]2[C@@H]3CCC4=CC(=O)C=C[C@]4(C)[C@H]3C(=O)C[C@]2(C)[C@@]1(O)C(=O)CO`, for which the Z-AUC is 1.47 (inactive). Further, the Z-AUC under setting [1] amounted to 0.72. In addition, the Z-AUC (measured here: PEO4 Z-AUC) worked out at 0.786.
The matching figures for `CC1(C)O[C@@H]2C[C@H]3[C@@H]4C[C@H](F)C5=CC(=O)C=C[C@]5(C)[C@@]4(F)[C@@H](O)C[C@]3(C)[C@]2(C(=O)CO)O1`: -1.1 (inactive), 0.399 and -0.582.
Taken in the same sequence, the figures for `O=[N+]([O-])c1cncn1CCN1CCOCC1` were 1.32 (inactive), 1.34 and 1.02.
The matching figures for `CC1(C)O[C@@H]2C[C@H]3[C@@H]4CCC5=CC(=O)C=C[C@]5(C)[C@@]4(F)[C@@H](O)C[C@]3(C)[C@]2(C(=O)CO)O1`: 0.569 (inactive), 1.66 and 0.813.
As to `CC(C)N(CCC(=O)c1ccc2ccccc2c1)Cc1ccccc1`, the Z-AUC is -1.4 (inactive). Besides, under setting [1], the Z-AUC is -0.867. Further, for the setting “measured here: PEO4 Z-AUC”, the Z-AUC was -0.853.
For the compound `CN1CC(=O)N2[C@H](c3ccc4c(c3)OCO4)c3[nH]c4ccccc4c3C[C@@H]2C1=O`, the Z-AUC was 0.983 (inactive). Also, the Z-AUC under setting [1] stood at 0.823. In addition, where the note is “measured here: PEO4 Z-AUC”, the Z-AUC is 0.783.
Taken in the same sequence, the figures for `O=C(O)C(=O)Nc1cccc(-c2nn[nH]n2)c1` were 0.0028 (inactive), 0.552 and 0.459.
In the case of `CC1c2ccccc2CN1NC(=O)c1ccc(Cl)c(S(N)(=O)=O)c1` (configuration not stated), the Z-AUC is 1.28 (inactive). Further, the Z-AUC under setting [1] was 0.911. The Z-AUC (measured here: PEO4 Z-AUC) is 0.911.
As for `CCOC(=O)O[C@]1(C(=O)OCCl)CC[C@H]2[C@@H]3CCC4=CC(=O)C=C[C@]4(C)[C@H]3[C@@H](O)C[C@@]21C`, the Z-AUC was 1.04 (inactive). The Z-AUC under setting [1] came out at 0.868. Also, the Z-AUC (measured here: PEO4 Z-AUC) was found to be 1.23.
Regarding `COc1c(C)c2c(c(O)c1C/C=C(\C)CCC(=O)OCCN1CCOCC1)C(=O)OC2`, the Z-AUC is 0.671 (inactive). Also, the Z-AUC under setting [1] is 0.614. Moreover, the Z-AUC (measured here: PEO4 Z-AUC) is 0.906.
